Assay results from the supplement of paper PMC12632987.

T1: USP38, Q8NB14
T1 chain: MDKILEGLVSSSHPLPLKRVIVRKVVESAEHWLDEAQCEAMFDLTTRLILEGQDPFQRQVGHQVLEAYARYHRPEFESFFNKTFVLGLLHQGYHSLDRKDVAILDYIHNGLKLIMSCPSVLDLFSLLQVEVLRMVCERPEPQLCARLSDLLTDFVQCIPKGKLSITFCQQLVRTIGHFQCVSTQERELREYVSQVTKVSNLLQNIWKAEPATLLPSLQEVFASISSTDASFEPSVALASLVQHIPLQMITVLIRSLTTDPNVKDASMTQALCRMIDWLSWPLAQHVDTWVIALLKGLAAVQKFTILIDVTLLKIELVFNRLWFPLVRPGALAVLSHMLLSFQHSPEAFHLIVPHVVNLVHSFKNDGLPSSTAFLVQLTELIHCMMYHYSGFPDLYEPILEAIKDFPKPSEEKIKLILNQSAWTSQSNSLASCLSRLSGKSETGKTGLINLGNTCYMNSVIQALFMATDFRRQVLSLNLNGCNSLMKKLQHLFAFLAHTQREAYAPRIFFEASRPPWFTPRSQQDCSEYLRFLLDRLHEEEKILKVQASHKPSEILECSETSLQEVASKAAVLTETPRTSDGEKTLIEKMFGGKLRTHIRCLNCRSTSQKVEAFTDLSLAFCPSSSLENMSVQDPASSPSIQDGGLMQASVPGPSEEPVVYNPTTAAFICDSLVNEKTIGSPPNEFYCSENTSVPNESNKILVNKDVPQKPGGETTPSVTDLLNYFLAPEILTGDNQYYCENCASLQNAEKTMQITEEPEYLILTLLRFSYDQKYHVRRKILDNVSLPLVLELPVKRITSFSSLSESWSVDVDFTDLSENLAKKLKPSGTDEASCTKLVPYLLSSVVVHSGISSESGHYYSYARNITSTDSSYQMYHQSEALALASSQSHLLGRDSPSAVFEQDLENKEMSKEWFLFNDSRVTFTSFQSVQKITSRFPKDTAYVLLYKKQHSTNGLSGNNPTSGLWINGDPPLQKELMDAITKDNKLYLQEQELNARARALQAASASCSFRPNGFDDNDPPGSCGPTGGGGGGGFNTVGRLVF

B1: usp_38_diff_out_3_65_528 (protein)
chain: GVEELLARAEEALRRLEEVIREAEEALKRAEELSAEELDELIRRATRVALEAERIRRELRRAGDSPEIRAAIARLEEAIERLNEVIERLTEALTAKLIAE
B2: usp_38_diff_out_3_124_515 (protein)
chain: AEAEALLAELEELLERAEELIERAEEELDGDLERLRELLEELDEVLDELSAVFMRLHELAAEDPSHRPLLKEARKRSNEVITRATEVRLRALERLAEAAE
B3: usp_38_diff_out_2_35_492 (protein)
chain: SEEEEKAREEARKEIDELTDELNKTTSETLEALAEADAPLEKFDELMAKYSEAARALAATYKLIQEGAPLEEIEKALKEAKEAVEAFKKFAEELLKEAKA
B4: usp_38_diff_out_3_124_517 (protein)
chain: SRADELAAEARATLAELNATLAELEAALDTDLERARELAARADELLARLSGLLLELRDLAREDPRYRPTLKELEAEANAAIDRYTELMTRLFEKEAEAAA
B5: usp_38_diff_out_2_113_474 (protein)
chain: DPEERRKEAELYRDIILEGAEQLLRLAKAGRLTPDRTKVMLGGIVHAAEEAYELDPSVKPTIEEVIKKLEEVYELVKDKNPEVAAEIKEAIEKLKEILKK
B6: usp_38_diff_out_3_124_516 (protein)
chain: MKAEKLYEELKKLLKEIEKLIKEAKKELNKDLEELKKLLKELDKKLDELSKVFMELHELAAEDPRYRPLLKEARKESNKVITEATKVKLEALERLAEEEE
B7: usp_38_diff_out_2_61_511 (protein)
chain: NKELEEQIKEIKKLIEEAKKLVEELEALLDTADEATLEKLLEEAEKVLNKAIDLLVQAFEQAHEAGDEEALKQLDELWDELGKVAARLREARERLTRRRR
B8: usp_38_diff_out_2_61_510 (protein)
chain: NKELEKMIKEIEAKIKEAKALVDELEAGLDTLDEETLEALLAEARAVLDEAIDLLVKAYELAHELDDKEALERLDKLWDELGEVAARLREARERFTRRRR
B9: usp_38_diff_out_3_136_522 (protein)
chain: SVAAVKAEIERLKATADEMKKSTLRLIAELSKDPNVTPEDVESLKKVVLDSYQDLKDDVKALKAANPEVAAQADAALAAIDANAAEVKAAFDALLKEKKA
B10: usp_38_diff_out_2_61_507 (protein)
chain: SAELQAQAERIEALLAQAEALIAELEAQLDTADEATLRALLAEAQAVLDEAIDLLVELYLRAHEAGDEEALAQADALWDRLGAVAARLRRAREALTDRLS
B11: usp_38_diff_out_2_35_490 (protein)
chain: MEEEEAFRKKVKEELDKMQDEAHEATTETLELLAEADAPLERFDELMRKYDEFMEAAAKTYKLIEEGASKEEIEKALKEAREKYKEFMEFAEKLKKEVAA
B12: usp_38_diff_out_2_141_476 (protein)
chain: SEADELFREAFEREARAVAEEARKLIPKRLAIAERLAARGDLASLEERRTRVRAQAGAFRAMAEELEEMGGRPEVIELLRATAAELEEAAARIEELIAKL
B13: usp_38_diff_out_2_113_472 (protein)
chain: DPEEKKKEAELYKDIITEGADQLLELAKKGKLTPDRTAVMTAGIVHAAEVAYELDPSVKPTIEEVIKKLEEVYELVKDKNPEVAKIIEEAIKKLKEILKK
B14: usp_38_diff_out_3_136_527 (protein)
chain: ATAAVRARIRALEETARELKRSSLRLVEELLKDPNVTPEDLEELRKIVLDSFRDLEEEVRRLAAAEPAVAEEARRAEEEIRRYREEVERAFEEAIAAKKA
B15: usp_38_diff_out_2_35_489 (protein)
chain: SEEEEEFRREARERLDKLADEVNDTTRETLEALAEADAPLEEIERVLEESDKAFKAIAEAYRLIREGASREEIEEALKKAEEKVKEFKKYAEEVLKRLKE
B16: usp_38_diff_out_3_136_523 (protein)
chain: MLEEVRERVRRLEETAVSLKESMLKLIEELKKDPNVTPEDVEELRKVVLDAFDSLKAEVKEIQERYPEVKEEAEKALETIEKKKKEVDKAFEELIKEKKA
B17: usp_38_diff_out_3_124_514 (protein)
chain: SRAEALFAKLKELLAKAEELIKKAEEELDKNLEELKKLLEELDKVMDEASRVFMELHELAAEDPAHRPLLKEARAASNKVVTRYTEVVLKALERLAEAEE
B18: usp_38_diff_out_2_35_491 (protein)
chain: AAAEAARREEIRRRIDEMVDEANELTAETLEKLAEADAPDEKFEELFEAYDELMRLLARTYRLIREGAPLEEIERALEEAERKLEEFKKLAEELKKEAEE
B19: usp_38_diff_out_3_136_526 (protein)
chain: SVAAVKAQIKALEATARALKEDMLKLVEELLKDPNVTPEDLESLKKIVLDSFDDIIKEVEELAKKYPEVKEEAEKAIKKIEEYRDEVKKAFDEAIKEKKA
B20: usp_38_diff_out_2_113_475 (protein)
chain: DPEVREEIREAALSNLLSSLEELLKIAKENRRSEETMRMMVRGVIEAALELIRELNLPEEDVKKILELLEEVRKALAEKNPELAKLAQEGIEELRKAAEE
B21: usp_38_diff_out_3_65_530 (protein)
chain: KVEEKLKEAEEHLEKAEELVEELRRLTEEDPTLTADEVVEMLDKIDDELVAAGKAIEEAKKLNPTPEQKKKIEELEKRLDELIDRRIEAAEEAFLRVGEA
B22: usp_38_diff_out_2_61_512 (protein)
chain: SEELEEKAKKIKELIEEAKKLVEEIEKELDTADLAELEKKLKEAEEVINKAIDELEELYKKAVLLGDEEAIKKANELWDELGEVAARYNEVRRRLTERKL
B23: usp_38_diff_out_3_136_524 (protein)
chain: ATAAAKAQIKALEATAKALKEDSLKLVKELLEDPNVTPEDLESLKKIVLSSFDDLIAEVKAIKAAHPEVAAEADKAIKAIEEYKKEVEKAFNEAIAKKKA
B24: usp_38_diff_out_2_61_508 (protein)
chain: SEELEEKLEEVRRLLEEARRLIEELRRRLDTADEATLRALLREAESVLNEAIDLLIEVYNEAHELGDEETLEKADELWDELGRVAAELRRAREEFTDRVR
B25: usp_38_diff_out_2_35_494 (protein)
chain: SSAERAAREALLAEIDAKIDEAVALTREALELLAEINAPEEEFDELFKTYDAAMTALTTAARLVREGAPQEEIEKAKAKAEAALAKLKALLEEAKKRAKE
B26: usp_38_diff_out_2_35_493 (protein)
chain: SMEERREREERLKEIGARIDEAHELTREALELLAEIDAPQERFDRLFATYDAAMRALTAEARAVREGAPQEEIDRLRAEAEAALAELKALLAEARKLAAE
B27: usp_38_diff_out_3_65_529 (protein)
chain: KVEEEIKKAKKYLEEARKIIEELKEKVKTDPTITEEEVNEMLDEAADLIVKAGEALRKARKLNPDEEQKKEIEKLEKELDELIDEYTEAGREAFLAVGER
B28: usp_38_diff_out_3_136_525 (protein)
chain: SVAEAREQIKALEATAKALKESMLKLVEELLKDPNVTPEDLRELKEIVLDSFEDIKAEVEKIKKAHPEVKAEADAAIKKIEAYKKEVEAAFDAAIAAKEA
B29: usp_38_diff_out_3_124_518 (protein)
chain: SEAEELVAKAKELLEKLTKVLEEAEKALDKDLEKAEKLLKEADELLTELSAALLRLRDLAMADPSWRPALKEIEAKANEVIDKYTEVATKFFEKKAEAQE
B30: usp_38_diff_out_3_124_513 (protein)
chain: AEAEKLAKELDKALKELEKLIKEAEKELDKDPEKLKKLLEEADETLDRAAGLYMQLHELAAEDPSTRPLLKKAREKANKVIDRYTEVRTKALERLAELEE
B31: usp_38_diff_out_2_61_509 (protein)
chain: SEELKKKAEEIEKLLREARELIAEARAGLDTRDPAELRALLREAERVLDEAIDLLVEFYEEAVEAGDEEALKKADELWDELGRAAKELRELRERLTERVR
B32: usp_38_diff_out_3_136_519 (protein)
chain: STEEVKEEIKRLEATAESMKESTLKLIEELSKDPNVTPEDVEELKKVVLSAFQDLKDDVKALKEAHPEVKEEADKAEAKIEAYKAEVEAAFDALIAEKKA

Target: T1, USP38, Q8NB14
Assay: median log2 fold change of GCK-ALFA target abundance (FLAG IP / Myc IP barcode read proportion) (log2 ratio); each designed protein is fused to an ALFA-tag nanobody in HEK293 cells to bring the named protein to FLAG-tagged glucokinase (GCK); Myc marks an untargeted standard; higher = target protein stabilised (more abundant)
Details: target protein: 3xFLAG-MCP-GCK-ALFA reporter; HEK293 landing pad (RPLP)
Procedure, shortened: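 HEK293 landing-pad cells received a recombined binder library fused to the ALFA nanobody and were induced with 2 μg mL^−1 doxycycline, then transfected with a plasmid encoding a FLAG-tagged target and a Myc-tagged standard. Lysates were collected after 48 h for anti-FLAG and anti-Myc immunoprecipitation, and the circular RNA barcodes were reverse transcribed, amplified and sequenced. Target abundance for each binder is the median log2 ratio of FLAG to Myc barcode read proportions. Barcodes had to reach a proportion of at least 10^−7 in both replicates, each binder needed at least 3 barcodes per replicate, a pseudocount of 10^−6 was applied, and the two replicates were pooled.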

| Binder | median log2 fold change |
| --- | --- |
| B1 | 0.193 |
| B2 | 0.0853 |
| B3 | 0.112 |
| B4 | -0.553 |
| B5 | -0.0131 |
| B6 | 0.0275 |
| B7 | 0.412 |
| B8 | 0.4 |
| B9 | -0.0509 |
| B10 | -0.299 |
| B11 | 0.00989 |
| B12 | -0.698 |
| B13 | 0.269 |
| B14 | -0.205 |
| B15 | 0.192 |
| B16 | -0.217 |

| Binder | median log2 fold change |
| --- | --- |
| B17 | -0.179 |
| B18 | 0.305 |
| B19 | 0.0442 |
| B20 | 0.205 |
| B21 | 0.137 |
| B22 | 0.151 |
| B23 | -0.221 |
| B24 | -0.394 |
| B25 | -0.0997 |
| B26 | -0.077 |
| B27 | 0.0941 |
| B28 | -0.268 |
| B29 | -0.761 |
| B30 | -0.564 |
| B31 | 0.28 |
| B32 | 0.188 |
